Bioassay records: PubChem, Sanford-Burnham Center for Chemical Genomics
Not all results are given here.
ER stress death: ER stress cell death inhibition; CSM14.1 thapsigargin ER stress survival, ATP luminescence; relative survival (cellular ATP), % at 15 µg/mL (by protocol); 0.33% of 48,000 active;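 active = survival measured by cellular ATP above 50% at 15 µg/ml in the first screen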;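 note: cell death triggered by about 15 µM thapsigargin; ATP read 24 h after thapsigargin was added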
Calls only; i = inactive.

SMILES	ER stress death
C#Cc1cccc(NC(=O)c2cc(C(=O)Nc3cccc(C#C)c3)cc(N3C(=O)c4ccccc4C3=O)c2)c1	i
Cc1nc(C)c(-c2csc(Nc3ccc(O)cc3)n2)s1	i
COc1ccc(C(=O)N2CCN(Cc3cccc(C)c3)CC2)cc1	i
CCOc1ccc(C2Nc3ccccc3NC3=C2C(=O)CC(c2ccc(OC)cc2)C3)cc1OC (configuration not stated)	i
COc1ccc(C2CC(C(F)(F)F)n3ncc(C(=O)Nc4ccc(F)cc4F)c3N2)cc1OC (configuration not stated)	i
COc1cc(/C=N\Nc2nnc(C)c(=O)[nH]2)cc(Br)c1O	i
CC(=O)Nc1ccccc1NC(=O)c1ccccc1Cl	i
CCOc1ccc(S(=O)(=O)N(CC(=O)Nc2ccccc2CC)c2ccc(C)cc2)cc1	i
COc1ccc(C(=O)Nc2nc(C34CC5CC(CC(C5)C3)C4)cs2)cc1	i
CCOc1ccccc1N1CCN(C(=O)c2cccc(Cl)c2)CC1	i
